Results filed as inconclusive are left out. A number with no mark means an inactive call. Calls of active or inactive are those of the source. The call rests on the fitted dose curve; in most records, active means well fitted curve in the direction sought with a large enough effect; inconclusive means small, poorly fitted or top-dose-only effect, or another doubt; inactive means no such curve, though single readings can be large; an effect the other way counts as inactive or inconclusive.

Experiment [1] in a line: qHTS assay to identify small molecule inhibitors of chordoma cells - UCH-2 (AID 1259356). Further: series mostly up to about 46 µM.
A short description of experiment [2]: P-glycoprotein substrates identified in KB-8-5-11 adenocarcinoma cell line, qHTS therapeutic library screen (AID 1346987). Further: nearly all actives have a fitted effect of over 65% in size. The following applies: outcome: dose series up to 44.5 µM. The method, boiled down: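 Luminescence from CellTiter-Glo, read 5 min after addition, quantified survival of KB-8-5-11 (P-gp-overexpressing) cells exposed to compounds for 72 h. AC50 was derived from concentration-response curves.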

A short description of experiment [3]: NS1 protein of Zika virus - qHTS assay to identify small molecule inhibitors in human HEK 293 cells (AID 1347053). Further: series mostly up to about 46 µM; nearly all actives have a fitted effect of over 55% in size. The method, boiled down:
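Compound-treated (1 h pre-infection) HEK 293 cells infected with ZIKV MR766, MOI = 0.5; after 24 h at 37 C, NS1 read by TR-FRET; data normalized to uninfected and infected controls.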

A short description of experiment [4]: qHTS of pediatric cancer cell lines to identify multiple opportunities for drug repurposing: Primary screen for TC32 cells (AID 1347089). Further: nearly all actives have a fitted effect of over 60% in size. The method, boiled down: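 Luminescent ATP read-out (CellTiter-Glo) of metabolically active TC32 cells after 48 h exposure. Concentration-response curves came from 11-point (MIPE, 0.78 nM–46 µM) or 8-point (NPC, 0.59 nM–46 µM) primary titrations; follow-up used 11 points.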

Experiment [5] can be described thus: qHTS of pediatric cancer cell lines to identify multiple opportunities for drug repurposing: Primary screen for DAOY cells (AID 1347090). Further: series mostly up to about 46 µM; nearly all actives have a fitted effect of over 55% in size. The method, boiled down:
(§1)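 Cell viability, CellTiter-Glo luminescence; 500-1,000 cells/well, 8- or 11-point titration, 48 h compound exposure at 37 degrees C, 5% CO2. Controls: DMSO neutral, bortezomib 2.3 µM final as positive.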

Experiment [6] can be described thus: qHTS of pediatric cancer cell lines to identify multiple opportunities for drug repurposing: Primary screen for SJ-GBM2 cells (AID 1347091). The method, boiled down:
as §1

A short description of experiment [7]: qHTS of pediatric cancer cell lines to identify multiple opportunities for drug repurposing: Primary screen for A673 cells (AID 1347092). Further: nearly all actives have a fitted effect of over 45% in size. The method, boiled down:
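Cell viability of A673 measured by CellTiter-Glo ATP luminescence after 48 hours compound exposure. Dilution series spanned 0.78 nM to 46 µM (MIPE, 11-point) or 0.59 nM to 46 µM (NPC, 8-point); bortezomib 2.3 uM positive control.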

A short description of experiment [8]: qHTS of pediatric cancer cell lines to identify multiple opportunities for drug repurposing: Primary screen for SK-N-MC cells (AID 1347093). Further: potency means the concentration at half of the fitted maximal effect. The method, boiled down: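 Metabolically active cells were quantified by ATP-dependent luminescence (CellTiter-Glo, 15 min at room temperature) following 48 h treatment. Cells had been plated at 500-1,000 per well and settled for 5 h beforehand.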

A short description of experiment [9]: qHTS of pediatric cancer cell lines to identify multiple opportunities for drug repurposing: Primary screen for BT-37 cells (AID 1347094). Further: series mostly up to about 57 µM. The method, boiled down:
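Primary screen of approved and investigational compounds on cells in growth media at 37 degrees C, 5% CO2. MIPE set at 11-point and NPC set at 8-point dilutions; viability scored by ATP-based luminescence at 48 hours.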

The nature of experiment [10]: P-glycoprotein substrates identified in KB-3-1 adenocarcinoma cell line, qHTS therapeutic library screen (AID 1346986). Further: nearly all actives have a fitted effect of over 60% in size. The note with it: outcome: dose series up to 44.5 µM. The method, boiled down: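 Viability read by CellTiter-Glo after 72 h compound exposure in dose-response of KB-3-1 and KB-8-5-11 (P-gp-high) cells. Hits needed AC50 < 10 uM, >50% maximum response and curve class -1.1 to -2.4. Cherry-picks retested ± tariquidar, including pcDNA/MDR-19 HEK-293 pair.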

Regarding `C[C@H]1COc2c(C3(N)CC3)c(F)cc3c(=O)c(C(=O)O)cn1c23`, the result in experiment [1], in experiment [2], in experiment [3], in experiment [4], in [5] and in [6] was inactive. Also, the molecule was classed as inactive in experiment [7] and in experiment [9]. Besides, in [8], the Potency result was “inactive”.
As for `CC(C)C[C@@H](N)C(=O)O`, the outcome in experiment [1], in [10], in [2], in [3], in experiment [4] and in experiment [5] was inactive. Further, the outcome in experiment [9] was inactive.
As to `C[N+]1(C)CCCC(OC(=O)C(O)(c2ccccc2)c2ccccc2)C1` (configuration not stated), the molecule was called inactive in [1], in [2], in [3], in experiment [4], in experiment [5] and in experiment [6]. The molecule was classed as inactive in experiment [7] and in experiment [9]. Also, the Potency entry in experiment [8] is “inactive”.
Regarding `CCOc1cc(NC(C)=O)ccc1C(=O)OC`, the call in experiment [1], in [2], in experiment [3], in [4], in experiment [5] and in [6] was inactive. Further, the molecule was called inactive in experiment [7] and in experiment [9]. Besides, in experiment [8], the Potency entry is “inactive”.
In the case of `O=C(O)[C@@H]1[C@H]2C[C@H]3c4[nH]c5ccccc5c4CCN3C[C@@H]2CC[C@@H]1O`, the molecule was classed as inactive in experiment [1], in experiment [2], in experiment [3], in experiment [4], in experiment [5] and in [6]. Further, the call in [7] and in experiment [9] was inactive. Further, the Potency result in experiment [8] was “inactive”.
For `O[C@@H]1CO[C@H]2[C@@H]1OC[C@@H]2O`, the molecule was classed as inactive in experiment [1], in experiment [2], in [3], in experiment [4], in [5] and in experiment [6]. Also, the molecule was called inactive in experiment [7] and in [9]. Moreover, the Potency result in experiment [8] was “inactive”.
Turning to `Cc1cccc(C)c1NC(=O)CC12CCCN1CCC2`, the result in [1], in [2], in [3], in experiment [4], in [5] and in experiment [6] was inactive. Moreover, the molecule was called inactive in [7] and in experiment [9]. For the same molecule, in experiment [8], the Potency entry is “inactive”.
As for `O=C(NCN1CCOCC1)c1cnccn1`, the result in [1], in [2], in [3], in experiment [4], in [5] and in experiment [6] was inactive. Further, the molecule was called inactive in experiment [7] and in experiment [9]. Further, in experiment [8], the Potency entry is “inactive”.
`CC(=O)Nc1ccccc1`: the result in [1], in experiment [2], in experiment [3], in [4], in experiment [5] and in experiment [6] was inactive. Further, the outcome in experiment [7] and in [9] was inactive. Besides, in [8], the Potency result was “inactive”.
In the case of `O=C(O)CCCc1ccccc1`, the call in experiment [1], in [10], in experiment [3], in [4], in experiment [5] and in experiment [6] was inactive. Further, the molecule was classed as inactive in experiment [7] and in [9]. The Potency entry in [8] was “inactive”.
As to `O=C(O)/C=C/c1ccc(Cn2ccnc2)cc1`, the outcome in experiment [1], in [2], in experiment [3], in [4], in experiment [5] and in experiment [6] was inactive. Further, the molecule was classed as inactive in experiment [7] and in [9]. Further, the Potency entry in [8] was “inactive”.
Consider `CCN(CC)C(=O)c1cccc(C)c1`, for which the result in experiment [1], in [2], in experiment [3], in experiment [4], in experiment [5] and in experiment [6] was inactive. Besides, the outcome in experiment [7] and in [9] was inactive. For the same molecule, the Potency result in experiment [8] is “inactive”.
Turning to `OCC(O)CS` (configuration not stated), the outcome in experiment [1], in experiment [2], in experiment [3], in [4], in [5] and in [6] was inactive. For the same molecule, the call in experiment [7] and in experiment [9] was inactive. The Potency result in [8] was “inactive”.
Turning to `NCc1ccc(S(N)(=O)=O)cc1`, the molecule was called inactive in [1], in [2], in experiment [3], in experiment [4], in [5] and in experiment [6]. In addition, the molecule was classed as inactive in experiment [7] and in experiment [9]. Besides, the Potency entry in [8] was “inactive”.
As to `CCOC(=O)[C@H](CCc1ccccc1)N[C@@H](C)C(=O)N1CCC[C@H]1C(=O)O`, the outcome in experiment [1], in experiment [2], in [3], in experiment [4], in experiment [5] and in experiment [6] was inactive. The molecule was classed as inactive in [7]. Further, the Potency entry in experiment [8] is “inactive”.
As to `CO[C@@]1(NC(=O)C(C(=O)O)c2ccc(O)cc2)C(=O)N2C(C(=O)O)=C(CSc3nnnn3C)CO[C@@H]21` (some centres not stated), the call in experiment [1], in [2], in [3], in experiment [4], in [5] and in experiment [6] was inactive. Besides, the call in experiment [7] and in experiment [9] was inactive. Besides, the Potency result in [8] is “inactive”.
`Cc1c(I)c(=O)n(-c2ccccc2)n1C`: the result in experiment [1], in experiment [2], in experiment [3], in experiment [4], in [5] and in [6] was inactive. Further, the outcome in experiment [7] and in experiment [9] was inactive. The Potency entry in [8] was “inactive”.
As for `CC(O)CCCCn1c(=O)c2c(ncn2C)n(C)c1=O` (configuration not stated), the outcome in experiment [1], in [2], in experiment [3], in [4], in [5] and in experiment [6] was inactive. Further, the call in experiment [7] and in experiment [9] was inactive. The Potency entry in [8] was “inactive”.
`COc1ccc(Cc2cnc(N)nc2N)cc1OC`: the call in [1], in [2], in experiment [3], in [4], in [5] and in [6] was inactive. Moreover, the outcome in [7] and in experiment [9] was inactive. For the same molecule, in experiment [8], the Potency is 7.5 µM (active).
Consider `NNc1nnc(NN)c2ccccc12`, for which the result in experiment [1], in [2], in experiment [3], in experiment [4], in [5] and in [6] was inactive. The molecule was classed as inactive in experiment [7] and in experiment [9]. Further, the Potency entry in experiment [8] is “inactive”.
As for `NC(N)=NS(=O)(=O)c1ccc(N)cc1`, the call in experiment [1], in experiment [2], in [3], in experiment [4], in experiment [5] and in experiment [6] was inactive. Moreover, the molecule was classed as inactive in experiment [7] and in experiment [9]. Moreover, the Potency result in [8] was “inactive”.
Take `CC(C)CCCC(C)CCCC(C)CCCCC(C)CCCC(C)CCCC(C)C` (configuration not stated): the molecule was classed as inactive in experiment [1], in experiment [2], in experiment [3], in experiment [4], in experiment [5] and in experiment [6]. Moreover, the molecule was called inactive in [7] and in experiment [9]. Besides, in experiment [8], the Potency entry is “inactive”.
With `CC(=O)NS(=O)(=O)c1ccc(N)cc1`, the molecule was classed as inactive in experiment [1], in [2], in experiment [3], in experiment [4], in experiment [5] and in experiment [6]. The molecule was called inactive in experiment [7] and in experiment [9]. Besides, in experiment [8], the Potency result was “inactive”.
Regarding `COc1ccccc1OC(=O)Oc1ccccc1OC`, the call in [1], in [2], in experiment [3], in [4], in experiment [5] and in experiment [6] was inactive. The molecule was classed as inactive in [7] and in [9]. Besides, the Potency result in experiment [8] is “inactive”.
As to `CN(C(=O)c1c(O)c2ccccc2n(C)c1=O)c1ccccc1`, the molecule was classed as inactive in [1], in [2], in [3], in experiment [4], in [5] and in experiment [6]. Also, the outcome in experiment [7] and in [9] was inactive. For the same molecule, in [8], the Potency result is “inactive”.

Values taken from PubChem BioAssay (NCATS).
